Measured potencies and affinities stand elsewhere. Activity calls are given as the source filed them.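 The calls were made as follows: active = cell killing, meaning signal decrease, with fitted half-maximal dose at or below ten times the top valid tested dose; inconclusive = poor fit, or flat curve with 30 to 70% signal loss; inactive = the rest.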
Experiment: ATP-based viability loss in HeLa cells – cell-based, CellTiter-Glo luminescence, cherry-pick samples, cytotoxicity control for MITF activator project, dose response (AID 540259);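 also: 0% = DMSO neutral control and -100% = mitoxantrone positive control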
Settings: 24 h; series mostly up to 35 µM; activity change, negative = cytotoxicity: at the top concentration

Structure (SMILES)	activity change, negative = cytotoxicity
O=c1nc(/C=C/c2ccc(O)c(O)c2)oc2ccccc12	11.3% (inactive)
COc1ccc2cc(C(=O)NCCc3ccccc3)[nH]c2c1	8.17% (inactive)
O=C(Nc1ccc(Br)cc1F)c1ccc2nsnc2c1	-0.602% (inactive)
CN1CCN(/N=C/c2ccc(Br)cc2)CC1	1.36% (inactive)
COc1ccc(C(=O)c2ccc(CC#N)s2)cc1	-7.56% (inactive)
COc1ccc(-c2ccc3oc(-c4ccsc4)cc(=O)c3c2)cn1	9.06% (inactive)
Cc1cccc(C(=O)Nc2ccn(C)n2)c1	14.6% (inactive)
C=CCSc1nncn1/N=C/c1ccc(OC)cc1	11.5% (inactive)
CCc1ccc(OC(=O)Nc2ccccc2)cc1	11.3% (inactive)
C/C(=N\O)c1ccc(N2C(=O)C3CC=C(Cl)CC3C2=O)cc1 (configuration not stated)	12.3% [at 11 µM] (inactive)
O=C(CC(Nc1ccccc1)C(=O)O)c1ccccc1 (configuration not stated)	11.1% (inactive)
N#Cc1ccsc1NC(=O)CCc1ccccc1	-1.2% (inactive)
O=C(O)c1ccc(N/N=C/c2cccc(C(F)(F)F)c2)cc1	-0.976% (inactive)
CC(=O)c1cccc(NC(=O)c2cc3nc(C)cc(C)n3n2)c1	-6.5% (inactive)
O=C(NC1CCCCCC1)c1cc2c(=O)n3ccccc3nc2s1	-0.59% (inactive)
Oc1cccc(-c2nc3ccc4ccccc4c3c3c2CCC3)c1	10.9% [at 11 µM] (inactive)
COc1ccc(/C=N/Nc2snc(SC)c2C#N)cc1OC	7.17% (inactive)
CC(=O)N(c1ccccc1)c1nnc(-c2cnc(C)cn2)s1	-1.1% (inactive)
Nc1nonc1-n1nnc(C(=O)N/N=C/c2ccc(OCc3ccccc3F)cc2)c1CN1CCCCC1	12.2% (inactive)

Structure (SMILES)	activity change, negative = cytotoxicity
Cc1ccccc1-c1nc2cc(Cl)ccc2o1	-4% (inactive)
c1cncc(-c2nc3ccccc3s2)c1	-9.73% (inactive)
O=c1c2c(nc3cc(-c4ccc(Br)cc4)[nH]n13)CCCC2	1.93% (inactive)
CCCCN(C(=O)Cc1cccs1)c1nnc(-c2cccnc2)s1	0.977% (inactive)
CC(=O)Nc1nnc(COc2ccc(Cl)cc2)s1	5.53% (inactive)
O=C(c1noc2c1CCCC2)N1CCc2ccccc2C1	1.91% (inactive)
Cc1nc2ccccc2nc(=O)c1NNc1ccccc1	2.78% (inactive)
Cn1c(NC(=O)CCC2CCCCC2)cc(=O)n(C)c1=O	-12.8% (inactive)
Oc1nc(Nc2ccccc2)sc1/C=C1\C=Nc2ccccc21	4.73% (inactive)
CC(=O)c1cccc(OCc2cc(C(=O)N(C)Cc3cnccn3)no2)c1	4.9% (inactive)
Cc1ccccc1-c1nc(Cc2ccccc2)no1	4.82% (inactive)
Nc1ccc(-c2nc3ncccc3o2)c(O)c1	-12.7% (inactive)
Cc1ccn2cc(-c3cccc(NS(C)(=O)=O)c3)nc2c1	0.194% (inactive)
CCC(=O)c1ccc(OCc2ccccc2)c(OC)c1	-0.933% (inactive)
COc1cccc(CNc2nc3ccccc3n2C)c1O	-5.96% (inactive)
Cc1ccc(C2=NN(S(C)(=O)=O)C(c3cccs3)C2)cc1 (configuration not stated)	-4.21% (inactive)
O=C(c1nnc(-c2ccc(Cl)cc2)o1)C1CCCC1	10.8% (inactive)
COc1ccc(-c2nn(-c3ccccc3)cc2C#N)cc1	16.9% (inactive)

Source: PubChem BioAssay AID540259 (Broad Institute, 2011)
